From PubChem BioAssay (EPA / NIEHS)
Records with an inconclusive call do not appear. Active and inactive are the calls of the source. Rule for the calls, unless noted: active = hit-call score of the fitted dose curve at least 0.9, where 1 is the maximum; inactive = score below 0.9.

Assays:
[1] = ACEA_ER_80hr: ACEA Biosciences xCELLigence Real-Time Cell Analysis on Estrogen Receptor Agonism for Proliferation (AID 2282667; active = hit-call score of the fitted dose curve at least 0.9, where 1 is the maximum); settings: T47D proliferation, impedance (xCELLigence), 80 h
Outline: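 Impedance readout (RT-CES) of T47D proliferation at 80 h post-dose; gain of signal vs DMSO baseline. Compounds: 8 conc, 1:4 serial, top 100 uM final, ≤0.5% DMSO; biological duplicate.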

[2] = ATG_CRE_CIS: Attagene CIS-FACTORIAL HepG2 Assay for human cAMP Responsive Element (CRE) binding protein 3 (AID 2282926); settings: HepG2 CRE cis-reporter, Attagene multiplexed mRNA; actives raise or lower the signal
Outline: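 Endogenous CRE-binding activity in HepG2 is reported through a cis-regulated transfected reporter. Following a day of exposure, mRNA levels are determined by reverse transcription PCR and fluorescent fragment analysis; fits run in both directions versus DMSO.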

[3] = target: CCAAT/enhancer-binding protein beta (Homo sapiens) (UniProt P17676); test: ATG_C_EBP_CIS: Attagene CIS-FACTORIAL HepG2 Assay for human CCAAT/Enhancer Binding Protein (C/EBP) beta (AID 2282927); settings: HepG2 Attagene cis-factorial transcription factor reporter; actives raise or lower the signal
CCAAT/enhancer-binding protein beta (Homo sapiens), sequence (P17676 whole entry, looked up): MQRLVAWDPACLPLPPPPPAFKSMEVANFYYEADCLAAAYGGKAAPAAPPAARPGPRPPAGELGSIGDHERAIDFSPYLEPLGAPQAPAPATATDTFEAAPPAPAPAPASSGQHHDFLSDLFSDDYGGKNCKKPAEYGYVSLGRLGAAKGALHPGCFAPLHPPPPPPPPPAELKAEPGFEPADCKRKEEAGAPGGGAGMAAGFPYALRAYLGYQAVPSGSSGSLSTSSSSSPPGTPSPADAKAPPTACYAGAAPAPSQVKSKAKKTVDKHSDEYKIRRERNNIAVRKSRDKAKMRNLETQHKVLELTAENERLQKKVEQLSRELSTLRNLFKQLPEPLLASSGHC
Outline: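 HepG2, transient MRTU transfection, 24 h treatment. RT-PCR plus CE fluorescence; DMSO negative control, bidirectional fit.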

[4] = target: Aryl hydrocarbon receptor (Homo sapiens) (UniProt P35869); test: ATG_Ahr_CIS: Attagene CIS-FACTORIAL HepG2 Assay for human Aryl Hydrocarbon Receptor (Ahr) (AID 2282930); settings: HepG2 AhR cis-factorial reporter transcription; actives raise or lower the signal
Aryl hydrocarbon receptor (Homo sapiens), sequence (P35869 whole entry, looked up): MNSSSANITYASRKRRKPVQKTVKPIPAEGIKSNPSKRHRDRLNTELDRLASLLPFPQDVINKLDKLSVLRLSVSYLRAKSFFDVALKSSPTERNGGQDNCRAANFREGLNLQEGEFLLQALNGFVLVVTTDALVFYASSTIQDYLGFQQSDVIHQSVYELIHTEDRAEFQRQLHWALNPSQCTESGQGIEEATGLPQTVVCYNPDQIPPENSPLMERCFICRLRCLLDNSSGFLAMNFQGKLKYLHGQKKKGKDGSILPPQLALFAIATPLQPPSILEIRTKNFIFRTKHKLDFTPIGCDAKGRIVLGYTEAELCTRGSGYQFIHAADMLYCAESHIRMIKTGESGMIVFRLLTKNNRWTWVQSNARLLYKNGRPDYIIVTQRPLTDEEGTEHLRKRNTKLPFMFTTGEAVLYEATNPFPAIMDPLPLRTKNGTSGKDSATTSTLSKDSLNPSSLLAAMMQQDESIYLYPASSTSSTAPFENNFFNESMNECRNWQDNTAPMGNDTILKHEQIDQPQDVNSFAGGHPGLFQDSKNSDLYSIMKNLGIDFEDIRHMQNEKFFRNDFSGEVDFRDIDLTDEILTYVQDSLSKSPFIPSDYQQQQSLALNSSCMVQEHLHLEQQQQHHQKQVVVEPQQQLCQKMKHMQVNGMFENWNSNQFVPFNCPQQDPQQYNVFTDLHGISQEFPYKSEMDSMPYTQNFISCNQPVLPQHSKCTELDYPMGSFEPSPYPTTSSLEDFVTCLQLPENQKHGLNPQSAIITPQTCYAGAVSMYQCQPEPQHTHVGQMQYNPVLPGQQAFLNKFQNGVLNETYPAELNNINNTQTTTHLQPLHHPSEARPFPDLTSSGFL
Outline: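 Endogenous factor activity is tracked through cis-promoter reporter units transfected into HepG2 cells. Transcript levels at 24 h are read by fluorescent RT-PCR and capillary electrophoresis, with activity in either direction scored relative to DMSO.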

[5] = ATG_AP_1_CIS: Attagene CIS-FACTORIAL HepG2 Assay for human Activator Protein 1 (AP-1) (AID 2282931); settings: HepG2 Attagene cis-factorial AP-1 reporter mRNA; actives raise or lower the signal
Outline: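 Readout is reporter transcript level from endogenous transcription factor activity, quantified by RT-PCR with fluorescent primer extension and capillary electrophoresis. Transiently transfected HepG2 cells, 24 h exposure. Curves fitted both directions versus DMSO.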

[6] = ATG_AP_2_CIS: Attagene CIS-FACTORIAL HepG2 Assay for human Activator Protein 2 (AP-2) (AID 2282932); settings: HepG2 AP-2 cis-reporter, Attagene transcription factor profiling; actives raise or lower the signal
Outline: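 HepG2 cells transiently transfected with cis-element reporter units and exposed for 24 h. Reporter mRNA measured by RT-PCR, FAM labelling, HpaI digestion and capillary electrophoresis. Changes in either direction fitted relative to DMSO.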

[7] = ATG_BRE_CIS: Attagene CIS-FACTORIAL HepG2 Assay for human Bone Morphogenetic Protein (BMP) Response Element (BRE) (AID 2282933); settings: HepG2 BMP response element reporter, Attagene transcription factor profiling; actives raise or lower the signal
Outline: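 Endogenous transcription factor activity at a BMP response element was monitored in transfected HepG2 cells 24 h after dosing. Fluorescent RT-PCR products were resolved by capillary electrophoresis, and activity was fitted in both directions versus DMSO.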

[8] = target: Retinoic acid receptor alpha (Homo sapiens) (UniProt P10276); test: ATG_DR5_RAR_CIS: Attagene CIS-FACTORIAL HepG2 Assay for human Retinoic Acid Receptor Alpha (RARE), DR5 submotif (AID 2282934); settings: HepG2 Attagene cis-factorial RARE DR5 reporter, mRNA; actives raise or lower the signal;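 for AC50: reporter responds to endogenous RAR alpha beta and gamma in HepG2 not RARA alone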
Retinoic acid receptor alpha (Homo sapiens), sequence (P10276 whole entry, looked up): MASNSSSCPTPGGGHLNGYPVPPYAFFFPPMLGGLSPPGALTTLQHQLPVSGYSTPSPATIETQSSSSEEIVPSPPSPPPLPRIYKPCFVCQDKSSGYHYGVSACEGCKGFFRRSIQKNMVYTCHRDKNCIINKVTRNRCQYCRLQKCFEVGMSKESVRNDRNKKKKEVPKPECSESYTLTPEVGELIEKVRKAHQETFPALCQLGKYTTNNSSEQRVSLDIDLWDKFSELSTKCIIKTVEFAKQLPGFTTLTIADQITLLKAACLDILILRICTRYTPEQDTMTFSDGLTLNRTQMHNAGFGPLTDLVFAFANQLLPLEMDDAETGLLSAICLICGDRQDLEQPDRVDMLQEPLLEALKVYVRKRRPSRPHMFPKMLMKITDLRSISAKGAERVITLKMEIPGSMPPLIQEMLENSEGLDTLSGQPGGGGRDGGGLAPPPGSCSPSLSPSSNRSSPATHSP
Outline: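 After 24 h of chemical exposure, transiently transfected HepG2 cells were lysed for total RNA; the DR5-regulated reporter transcript was quantified via RT-PCR and capillary electrophoresis, with activity fitted bidirectionally against DMSO.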

[9] = target: Transcription factor E2F1 (Homo sapiens) (UniProt Q01094); test: ATG_E2F_CIS: Attagene CIS-FACTORIAL HepG2 Assay for human E2F Transcription Factor 1 (AID 2282935); settings: HepG2 Attagene cis-reporter, E2F reporter RNA transcripts; actives raise or lower the signal
Transcription factor E2F1 (Homo sapiens), sequence (Q01094 whole entry, looked up): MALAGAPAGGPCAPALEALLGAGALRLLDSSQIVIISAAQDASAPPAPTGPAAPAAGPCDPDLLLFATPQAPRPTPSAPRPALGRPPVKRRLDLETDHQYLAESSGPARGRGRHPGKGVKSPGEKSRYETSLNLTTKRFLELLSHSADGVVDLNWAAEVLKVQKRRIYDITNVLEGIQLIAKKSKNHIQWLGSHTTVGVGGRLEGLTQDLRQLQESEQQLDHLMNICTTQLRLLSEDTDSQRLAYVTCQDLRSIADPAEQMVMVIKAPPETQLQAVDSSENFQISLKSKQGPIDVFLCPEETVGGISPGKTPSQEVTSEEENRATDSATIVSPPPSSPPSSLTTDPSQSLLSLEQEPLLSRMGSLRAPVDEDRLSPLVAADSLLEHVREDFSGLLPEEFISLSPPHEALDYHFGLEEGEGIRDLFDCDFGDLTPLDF
Outline: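 Endogenous E2F1 activity read through cis-promoter reporter units transfected into HepG2. After 24 h compound treatment, reporter mRNA measured by RT-PCR, HpaI digestion and capillary electrophoresis. Bidirectional fit versus DMSO.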

[10] = ATG_E_Box_CIS: Attagene CIS-FACTORIAL HepG2 Assay for human Enhancer Box (E-box) (AID 2282936); settings: HepG2 E-box cis-reporter transcription, actives raise or lower the signal
Outline: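 HepG2 cells transiently transfected with multiplexed cis-element reporter units, dosed 24 h; reporter mRNA quantified by RT-PCR, 6-FAM labelling, HpaI digestion and capillary electrophoresis. E-box (USF1) signal fitted bidirectionally vs DMSO.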

[11] = ATG_M_61_CIS: Attagene CIS-FACTORIAL HepG2 Assay for M61 Transcription Factor (Internal Marker) (AID 2282937); settings: HepG2 Attagene CIS-FACTORIAL M61 internal marker reporter; actives raise or lower the signal
Outline: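 Readout is reporter mRNA by RT-PCR, fluorescent primer extension and capillary electrophoresis, with gain or loss fitted relative to DMSO. Transfected HepG2 cells carrying endogenous-TF-driven cis reporters were exposed to chemicals for 24 hours.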

[12] = ATG_EGR_CIS: Attagene CIS-FACTORIAL HepG2 Assay for human Early Growth Response 1 (EGR1) (AID 2282938); settings: HepG2 Attagene CIS-FACTORIAL EGR reporter mRNA; actives raise or lower the signal
Outline: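 After 24 h compound exposure, RNA from reporter-transfected HepG2 cells was reverse-transcribed, PCR-amplified, fluorescently labelled and resolved by capillary electrophoresis. EGR1 reporter transcript changes, up or down, were fitted against DMSO, reflecting endogenous transcription-factor activity.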

[13] = ATG_M_19_CIS: Attagene CIS-FACTORIAL HepG2 Assay for M19 Transcription Factor (Internal Marker) (AID 2282939); settings: HepG2 Attagene CIS-FACTORIAL M19 internal marker reporter; actives raise or lower the signal
Outline: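 Background-control endpoint from a multiplexed HepG2 reporter panel. Cells carrying cis-regulated reporter constructs are treated 24 h, then reporter transcripts are amplified, fluorescently labelled and sized by capillary electrophoresis. DMSO defines baseline.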

[14] = ATG_ERE_CIS: Attagene CIS-FACTORIAL HepG2 Assay for Estrogen Response Element (ERE) (AID 2282940); settings: HepG2 ERE cis-reporter, Attagene RNA transcript; actives raise or lower the signal
Outline: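 Cells used were human hepatoma HepG2, transfected with multiple reporter transcription units under cis-regulatory promoters. Reporter mRNA, read 24 h post-dosing via fluorescent RT-PCR products on capillary electrophoresis, was fitted bidirectionally relative to DMSO.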

[15] = target: Hepatocyte nuclear factor 3-beta (Homo sapiens) (UniProt Q9Y261); test: ATG_FoxA2_CIS: Attagene CIS-FACTORIAL HepG2 Assay for human Forkhead box A2 (FOXA2) (AID 2282942); settings: HepG2 cis-reporter transcription factor activity, 24 h; actives raise or lower the signal
Hepatocyte nuclear factor 3-beta (Homo sapiens), sequence (Q9Y261 whole entry, looked up): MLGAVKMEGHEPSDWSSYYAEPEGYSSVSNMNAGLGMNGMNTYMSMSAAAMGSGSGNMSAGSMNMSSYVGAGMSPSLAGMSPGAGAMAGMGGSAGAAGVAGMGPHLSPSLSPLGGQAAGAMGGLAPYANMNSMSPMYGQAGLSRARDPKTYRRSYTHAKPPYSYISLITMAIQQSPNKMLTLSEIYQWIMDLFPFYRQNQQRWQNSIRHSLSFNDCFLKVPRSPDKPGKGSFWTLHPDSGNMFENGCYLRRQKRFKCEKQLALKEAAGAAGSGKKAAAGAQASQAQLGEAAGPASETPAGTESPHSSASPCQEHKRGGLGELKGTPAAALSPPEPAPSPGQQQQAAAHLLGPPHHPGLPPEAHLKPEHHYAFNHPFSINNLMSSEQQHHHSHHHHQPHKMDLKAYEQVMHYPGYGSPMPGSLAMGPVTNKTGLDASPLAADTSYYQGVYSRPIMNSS
Outline: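 Endogenous transcription factor activity is captured via cis-element-driven reporter transcripts in transfected HepG2. Total RNA taken at 24 h post-dosing; labelled RT-PCR products resolved by capillary electrophoresis. Gain or loss fitted versus DMSO.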

[16] = ATG_FoxO_CIS: Attagene CIS-FACTORIAL HepG2 Assay for human Forkhead box O (FoxO) (AID 2282943); settings: HepG2 Attagene cis-reporter, FoxO element, mRNA; actives raise or lower the signal
Outline: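 Transfected HepG2 reporter cells exposed to test chemical for 24 h; reporter RNA measured by reverse transcription, PCR and fluorescent capillary electrophoresis; curves fitted for increases and decreases against DMSO.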

[17] = ATG_GATA_CIS: Attagene CIS-FACTORIAL HepG2 Assay for human GATA Binding Protein (AID 2282944); settings: HepG2 GATA cis-element reporter, Attagene multiplex mRNA; actives raise or lower the signal
Outline: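 Endogenous transcription factor activity was captured through cis-promoter-driven reporters in transfected HepG2 cells. After 24 h exposure, reporter transcripts were quantified by RT-PCR with fluorescent capillary electrophoresis, and responses fitted both directions against DMSO.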

[18] = ATG_CMV_CIS: Attagene CIS-FACTORIAL HepG2 Assay for human CMV (Internal Marker) (AID 2282928); settings: HepG2 CMV promoter reporter, transcription factor profiling; actives raise or lower the signal;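 note: endpoint acts as a background internal control marker rather than a target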
Outline: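 Cell system: HepG2, transiently transfected multiple reporter units under cis promoters. Exposure: 24 h. Detection: RT-PCR, FAM labeling, HpaI digestion, capillary electrophoresis. Analysis: bidirectional, DMSO baseline.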

[19] = ATG_DR4_LXR_CIS: Attagene CIS-FACTORIAL HepG2 Assay for human Liver X Receptor (LXR), DR4 submotif (AID 2282929); settings: HepG2 Attagene DR4 cis-reporter, mRNA transcription; actives raise or lower the signal
Outline: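 The endpoint is DR4-element-driven reporter transcripts after 24 h chemical exposure of transfected HepG2 cells. These were measured via RT-PCR and capillary electrophoresis, and gain or loss of signal was fitted relative to DMSO controls.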

[20] = ATG_Ets_CIS: Attagene CIS-FACTORIAL HepG2 Assay for human Erythroblast Transformation Specific (ETS) (AID 2282941); settings: HepG2 ETS cis-reporter transcription, actives raise or lower the signal
Outline: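 After transient cis-reporter transfection, HepG2 cells receive test chemical for 24 h. Reporter mRNA levels, measured by RT-PCR and capillary electrophoresis fluorescence, are analysed bidirectionally relative to the DMSO baseline.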

Measured: AC50

Clc1cccnc1
not listed: [18] | [19] | [20]
inactive: all other assays above

CC1CC(=O)CC(C)(C)C1 (stereo unspecified)
not listed: [1] | [17]
inactive: all other assays above

CCCCNS(=O)(=O)c1ccccc1
not listed: [2]
inactive: all other assays above

CC(C)C(=O)OCCOc1ccccc1
not listed: [2] | [6]
inactive: all other assays above

Nc1ccc(O)c([N+](=O)[O-])c1
active: [4] 13.9 µM
not listed: [2]
inactive: all other assays above

CCCCCCOC(=O)CCCCC(=O)OCCCCCC
active: [14] 27.5 µM
not listed: [2] | [11]
inactive: all other assays above

O=S(=O)(O)c1ccc(Nc2nc(Nc3ccc(C=Cc4ccc(Nc5nc(Nc6ccc(S(=O)(=O)O)cc6)nc(N(CCO)CCO)n5)cc4S(=O)(=O)O)c(S(=O)(=O)O)c3)nc(N(CCO)CCO)n2)cc1
not listed: [2] | [11] | [12]
inactive: all other assays above

C=CC(=O)OCCCCCCCCCC
active: [8] 46 µM
not listed: [1]
inactive: all other assays above

CCC(=O)C1CC(C(C)C)CC=C1C (stereo unspecified)
not listed: [2] | [13]
inactive: all other assays above

COC(=O)C=Cc1ccccc1
not listed: [1] | [20]
inactive: all other assays above

CC(C)c1cc(C(C)C)cc(C(C)C)c1
active: [3] 182 µM | [18] 36 µM | [19] 25.9 µM | [5] 125 µM | [6] 180 µM | [8] 59.5 µM | [10] 23.7 µM | [14] 168 µM | [20] 169 µM | [15] 160 µM | [17] 178 µM
inactive: [2] | [4] | [7] | [9] | [11] | [12] | [13] | [16]

CCN(CC)c1cccc(C)c1
not listed: [1]
inactive: all other assays above

O=C1CCCCC1C1CCCCC1 (stereo unspecified)
not listed: [1] | [2] | [18]
inactive: all other assays above
